Screening results deposited in PubChem BioAssay by National Center for Advancing Translational Sciences (NCATS).
WRN helicase inh – qHTS for Inhibitors of WRN Helicase; Bifunctional 3'-5' exonuclease/ATP-dependent helicase WRN (Homo sapiens), Q14191; WRN helicase unwinding, fluorescent forked duplex, kinetic; Potency, µM (series often up to 114 µM), for inactives: top-dose activity change, negative = inhibition, actives largely listed as inhibitors; 360,000 tested, 0.46% active; AID 651768, 2012; note: potency is the fitted concentration of half-maximal effect; % is set by controls: 0 for no effect and ±100 for the full control effect; nearly all actives have a fitted effect of over 55% in size
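Primary qHTS, 1536-well format. 20 nM WRN + compound, 15 min RT; start with 100 nM forked fluorophore/quencher duplex, 2 mM ATP (final); kinetic read ex 525/em 598 nm.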
FEN1 inhibitor – qHTS Assay for the Inhibitors of Human Flap endonuclease 1 (FEN1) | Recombinant FEN1 flap cleavage, fluorescence, 15 min | 390,000 tested, 0.35% active | P39748 | Potency, µM (doses to about 114 µM), for the others: at the highest dose activity change, negative = inhibition, hits mostly inhibitors; note: potency is the fitted concentration of half-maximal effect; % is set by controls: 0 for no effect and ±100 for the full control effect; nearly all actives have a fitted effect of over 65% in size
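With each library titrated from low to high concentration, compounds met 10 nM FEN1 for 15 min at room temperature before 50 nM substrate was added; readings at 0 and 15 min fed four-parameter Hill curve fits.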
POLB inh – qHTS Assay for Inhibitors of DNA Polymerase Beta; P06746; Pol beta primer extension/strand displacement, fluorescence kinetic; Potency, µM (titrated, usually from 114 µM), without a hit: at the top dose activity change, negative = inhibition, usual class: inhibitors; 340,000 tested, 1.3% active; AID 485314, 2010; note: potency is the fitted concentration of half-maximal effect; % is set by controls: 0 for no effect and ±100 for the full control effect
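Pol beta (10 nM) and compounds were preincubated 15 min at room temperature, then 50 nM substrate (final) started primer extension/strand displacement. Reads were taken at 0 and 10 min; concentration-response data were fitted to a four-parameter Hill equation.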
Pol eta inh-1 – qHTS for Inhibitors of Polymerase Eta; recombinant Pol eta, fluorescent DNA replication assay; Potency, µM (titrated, usually from 114 µM), for inactives: at the highest dose activity change, negative = inhibition, actives largely listed as inhibitors; 390,000 tested, 1.2% active; AID 588591, 2011; note: potency is the fitted concentration of half-maximal effect; % is set by controls: 0 for no effect and ±100 for the full control effect
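Fluorescent replication assay: 50 nM final substrate added after a 15 min room-temperature compound preincubation with 10 nM enzyme. Signal taken at 0 min and again at 10 min.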
POLI inh – qHTS for Inhibitors of Polymerase Iota; DNA polymerase iota (Homo sapiens), Q9UNA4; Pol iota fluorescent replication assay, 10 min; Potency, µM (top dose mostly 115 µM), inactives show top-dose activity, negative = inhibition, usual class: inhibitors; 390,000 tested, 1% active; AID 588590, 2011; note: potency is the fitted concentration of half-maximal effect
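Pol iota at 10 nM preincubated 15 min with compounds at room temperature; reaction started with fluorescent substrate, 50 nM final. Fluorescence read kinetically at 0 and 10 min; buffer-only wells as negative control.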
Pol kappa inh-1 – qHTS for Inhibitors of Polymerase Kappa; AID 588579, 2011; 400,000 tested, 0.53% active; purified Pol kappa, fluorescent DNA synthesis assay, 10 min; DNA polymerase kappa (Homo sapiens), Q9UBT6; Potency, µM (doses to about 107 µM), for the others: top-dose activity, negative = inhibition, usual class: inhibitors; note: potency is the fitted concentration of half-maximal effect; % is set by controls: 0 for no effect and ±100 for the full control effect
Target sequence (Q9UBT6 whole entry, looked up): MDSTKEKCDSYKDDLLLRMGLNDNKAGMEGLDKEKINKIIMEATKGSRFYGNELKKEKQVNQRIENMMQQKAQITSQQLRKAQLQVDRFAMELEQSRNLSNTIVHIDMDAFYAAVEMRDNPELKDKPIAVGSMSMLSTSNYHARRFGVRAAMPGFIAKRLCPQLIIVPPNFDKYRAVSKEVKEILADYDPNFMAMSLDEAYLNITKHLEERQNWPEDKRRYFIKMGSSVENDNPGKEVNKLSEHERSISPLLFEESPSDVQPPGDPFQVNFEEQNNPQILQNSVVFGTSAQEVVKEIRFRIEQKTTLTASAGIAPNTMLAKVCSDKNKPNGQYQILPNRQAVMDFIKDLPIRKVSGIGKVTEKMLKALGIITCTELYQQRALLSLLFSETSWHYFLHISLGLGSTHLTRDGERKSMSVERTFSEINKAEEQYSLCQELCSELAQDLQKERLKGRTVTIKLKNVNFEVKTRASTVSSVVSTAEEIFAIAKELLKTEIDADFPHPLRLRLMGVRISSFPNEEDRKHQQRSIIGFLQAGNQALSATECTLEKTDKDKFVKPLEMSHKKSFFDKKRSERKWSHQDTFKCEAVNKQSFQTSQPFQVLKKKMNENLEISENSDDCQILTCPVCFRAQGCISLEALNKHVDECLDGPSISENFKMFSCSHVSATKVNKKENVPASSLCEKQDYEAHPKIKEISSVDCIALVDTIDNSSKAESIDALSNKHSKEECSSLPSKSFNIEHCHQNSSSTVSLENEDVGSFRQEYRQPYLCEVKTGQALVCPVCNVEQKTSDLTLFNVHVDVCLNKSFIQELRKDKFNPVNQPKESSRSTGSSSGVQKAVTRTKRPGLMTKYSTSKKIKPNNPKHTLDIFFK
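50 nM final substrate added after 15 min RT preincubation of 10 nM Pol kappa with compound; fluorescence read at 0 and 10 min.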
GALK inh confirm – Confirmation Assay for Inhibitors of Human Galactokinase (GALK) | 150 tested, 70% active | shares compounds with Pol eta inh-1 | purified GALK, Kinase-Glo ATP depletion luminescence | Potency, µM (series often up to 115 µM), without a hit: top-dose activity, negative = inhibition, hits mostly inhibitors
Redox cycling – Confirmatory Assay for Inhibitors of Human Galactokinase (GALK): Phenol-HRP redox assay counterscreen; 150 tested, 40% active; shares compounds with Pol eta inh-1; Phenol red-HRP H2O2 redox cycling, absorbance 600 nm; Potency, µM (highest dose often 115 µM), without a hit: at the highest dose activity change, negative = H2O2 signal, most hits filed as inhibitors
HEK293 tox – Secondary Assay for Inhibitors of Human Galactokinase (GALK): HEK-293 Cell Viability Assay. shares compounds with Pol eta inh-1. HEK-293 viability, ATP luminescence (CellTiter-Glo), 24/48 h. Potency, µM (highest dose often 46.1 µM), inactives show top-dose activity change, negative = cytotoxicity, hits mostly inhibitors. 170 tested, 10% active. AID 2547, 2010; note: potency is the fitted concentration of half-maximal effect; % is set by controls: 0 for no effect and ±100 for the full control effect
Pol kappa inh-2 – qHTS for Inhibitors of Polymerase Kappa: Confirmatory Assay for Cherry-picked Compounds. shares compounds with Pol eta inh-1. 920 tested, 76% active. Potency, µM, hits mostly inhibitors. AID 720501, 2013. purified Pol-kappa, fluorescent strand-displacement substrate; note: potency is the fitted concentration of half-maximal effect
Pol eta inh-2 – qHTS for Inhibitors of Polymerase Eta: Confirmatory Assay for Cherry-picked Compounds; 2,600 tested, 64% active; Pol eta primer extension, TAMRA/BHQ fluorescence, 10 min; shares compounds with Pol eta inh-1; AID 720502, 2013; Potency, µM, usual class: inhibitors; note: potency is the fitted concentration of half-maximal effect
Starred values were filed as active, the others as inactive; u = inconclusive; x = not tested or not shown; [ ] = dose if it differs, or a comment. Rows were chosen to be rich in hits. Some 2.4% of all compounds tested hit in one or more screens of this group. Calls come from the whole dose curve; as a rule, active = well fitted curve in the direction sought with a large enough effect; inconclusive = small, poorly fitted or top-dose-only effect, or another doubt; inactive = no such curve, though single readings can be large; an effect the other way counts as inactive or inconclusive.

SMILES	WRN helicase inh	FEN1 inhibitor	POLB inh	Pol eta inh-1	POLI inh	Pol kappa inh-1	Pol eta inh-2	others
CC(/C=N/n1c(-c2ccncc2)n[nH]c1=S)=C\c1ccco1	u	u	-15%	u	20µM*	50µM*	u
CCCc1nn2c(=O)cc(COC(=O)c3ccc(NC(=O)c4cccs4)cc3)nc2s1	x	22%	4%	6%	1%	-8%[60.1 µM]	x
COc1cccc(CNC(=O)c2ccc(NC(=O)N3CCCCc4ccccc43)cc2)c1	x	2%	1%	1%	3%	3%	x
COc1ccccc1NC(=O)C(=N\O)/C(C)=N/O	-36%	-13%	45µM*	14µM*	u	u	85*
Fc1ccc(C2=Nc3cccc4cccc(c34)N2)cc1	12%	-10%	-20%	4%	-11%	-1%	x
CC(/C=C1\SC(=S)N(CCC(=O)Nc2cccc(C(=O)O)c2)C1=O)=C\c1ccccc1	79µM*	-11%	u	u	-12%	-14%	u	Pol kappa inh-2=u
Cn1c(=O)c(Nc2ccc(O)cc2)c2c3c(cccc31)C(=O)c1ccccc1-2	u	u	32µM*	14µM*	16µM*	u	u
CCCN1C(=O)C(NC(C)=O)c2ccccc21 (stereo unspecified)	3%	-4%	-25%	-6%	14%	-17%	x
Cc1ccc(/C=N/Nc2ccc(C(=O)O)cc2)s1	-35%	-10%	u	40µM*	u	-26%	48*	Pol kappa inh-2=u
O=C(O)c1ccc(C=C(c2nc3ccccc3s2)c2nc3ccccc3s2)cc1	-24%	0%	0%	40µM*	u	-11%	u
O=C1CCCc2c1sc1nc3n(c(=O)c21)CCCCC3	2%	-14%	29%	-12%	15%	0%	x
O=c1cc(O)c2sc(Nc3ccc(Cl)c(F)c3)nc2[nH]1	u	-34%	-26%	-8%	15%	-16%	x
CCn1ncc(/C=C2/SC(=S)NC2=O)c1C	1%	6%	6%	-17%	-8%	-6%	x
Cc1cc2c(=O)n(Cc3ccco3)c(SCC(=O)NCc3ccco3)nc2s1	-27%	-10%	u	u	35µM*	u	u
CCc1oc(C(=O)O)cc1COC	-22%[57.1 µM]	1%	22µM*	28µM*	u	-29%	30*
O=C1NN(c2ccc(Br)cc2)C(=O)/C1=C\c1ccc(O)cc1O	-19%	-19%	3%	4%	u	-38%	x	GALK inh confirm=47µM*;Redox cycling=-3%;HEK293 tox=-4%
CC(CNC(=O)CN1C(=O)COc2ccc(S(=O)(=O)N3CCCCCC3)cc21)c1ccccc1 (stereo unspecified)	x	-3%	0%	-20%	7%	-17%	x
CN(C)S(=O)(=O)N(CC(=O)Nc1ccc(F)c(F)c1)c1ccccc1	-11%	6%	u	u	-27%[58.9 µM]	-20%	x
Cc1ccc(-n2[nH]c(C)c(/C=N/Nc3ccc([N+](=O)[O-])cc3[N+](=O)[O-])c2=O)cc1C	u	-10%	-9%	20µM*	u	-21%	u
CCOC(=O)c1cc(-c2ccc(/C=C3/C(=O)N(c4ccc(C(=O)O)cc4)N=C3C)o2)ccc1Cl	-23%[11.6 µM]	-21%	-13%	18µM*	1.4µM*	u	x	GALK inh confirm=21µM*;Redox cycling=12µM*;HEK293 tox=14%
O=C1CCCC2=C1C1(CCC1)N=C(Nc1nc3ccccc3o1)N2	x	x	x	x	x	x	x	HEK293 tox=-1%
O=[N+]([O-])c1ccc2c(c1)N([O-])C1(CCCCC1)[N+]2=O	u	u	-2%	22µM*	11µM*	u	85*
O=C1CCCC(O)=C1N=Nc1ccc2c(c1)OCO2	-23%[57.1 µM]	3%	26%	-10%	17%	-27%	x
COc1ccc(/C=C2\SC(=S)N(CCCC(=O)Nc3ccc(C(=O)O)cc3)C2=O)cc1OC	u	u	u	u	56µM*	-27%	x	Pol kappa inh-2=42*
Cc1ccc(S(=O)(=O)N2[C@@H](c3ccc(Br)cc3)C(C(=O)O)=CC[C@H]2c2ccc(Cl)c(Cl)c2)cc1	-20%	u	x	89µM*	-25%	-18%	x	Pol kappa inh-2=u
SMILES	WRN helicase inh	FEN1 inhibitor	POLB inh	Pol eta inh-1	POLI inh	Pol kappa inh-1	Pol eta inh-2	others
Cc1ccc(C(=O)N2CCc3cc(CNC(=O)CSc4ccccc4)ccc32)cc1	x	-15%	-14%	-7%	2%	-11%[60.1 µM]	x
Cc1cc(/C=c2\sc3nc4ccccc4n3c2=O)c(C)n1-c1ccc(C(=O)O)cc1	u	-13%	22µM*	22µM*	45µM*	-38%	u
O=C(/C=C/c1ccco1)Nc1sc2c(c1C(=O)O)CCC2	-3%[11.6 µM]	-12%	-83%	79µM*	u	u	u
CC(C)CSC1=NSC2=NC(=O)/C(=C\c3ccccc3)C(=N)N12	-16%[11.6 µM]	5%	1%	-28%	u	-2%	x
O=[N+]([O-])c1ccc(Nc2nc(NCCN3CCOCC3)nc(Nc3ccc(I)cc3)n2)cc1	x	0%	x	x	5%	-20%	x
COc1ccc(OC)c(C2CC(=O)N3CN(c4ccccc4)CSC3=C2C#N)c1 (stereo unspecified)	-3%	u	3%	-23%	26%	-5%	x
O=C(N/N=C/C=C\c1ccco1)c1cccnc1	-30%[57.1 µM]	-3%	19%	u	18µM*	79µM*	u
